Assay outcomes (PubChem BioAssay)
TWEAK-Fn14 inh: inhibitors of TWEAK-Fn14 interaction signaling. TWEAK-stimulated Fn14 reporter cells, luciferase luminescence, 8 h. inhibition, % at 10 µM. 2% of 360,000 active; in the data active = inhibition above about 50%
KKLEB tox: counter-screen for CF NF-kB inhibitors: cytotoxicity; KKLEB CF airway cells viability, ATPlite luminescence, overnight; stronger effect = lower value; cells stimulated with P. aeruginosa culture filtrate; activity change (cytotoxicity), % at 5 µM; 0.36% of 360,000 active; AID 602141;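 active = corrected activity change at or below -50% at 5 µM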
HIF-2a block: inhibitors of HIF-2a. inhibition, % at 18.8 µM. 786-0 RCC cells HIF-2a reporter, luciferase luminescence, overnight. 0.72% of 360,000 active;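 active = inhibition of the luminescence signal of 40% or more relative to plate controls, in a single-dose primary screen at 18.75 µM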
LGR2 inh: blocks bursicon-induced cAMP signaling via Drosophila LGR2; HEK293 LGR2, CRE-luciferase, bursicon-stimulated, 4 h; 0.35% of 380,000 active; inhibition, % at 9.99 µM; AID 720647;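 active = drop in luminescence signal, shown as inhibition above about 50% in the replicate tests, limit read from the data, passing the limit was not always enough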;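 note: agonist challenge used bursicon conditioned medium at about half maximal strength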
CF NFkB inh: blocks PAF-induced NF-kB reporter in cystic fibrosis cells; inhibition, % at 5 µM; 0.86% of 360,000 active; KKLEB NF-kB-GFP reporter, GFP fluorescence overnight;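 active = at least 50% inhibition at 5 µM, scaled per plate between neutral and stimulator controls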;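 note: PAF is a Pseudomonas aeruginosa culture filtrate used as stimulus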
iPSC survival up: increases survival of single human iPS cells. hiPSC single-cell survival, ATPlite luminescence; 100% = ROCK inhibitor wells, 0% = DMSO. survival enhancement, % at 20 µM. 0.044% of 360,000 active. AID 602274; in the data active = survival enhancement above about 18%;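 note: cells exposed to compounds for 16 hours before the ATP read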
Mdm2 MdmX conf: confirmation of inhibitors of human Mdm2/MdmX interaction, set 2. inhibition, % at 8 µM. SaOS-2 split-luciferase Mdm2/MdmX complementation, luminescence. AID 504601. shares compounds with HIF-2a block. 99% of 740 active;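 active = mean inhibition of the luminescence signal across two replicates at or above 26 percent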
Target sequence (O15151 whole entry, looked up): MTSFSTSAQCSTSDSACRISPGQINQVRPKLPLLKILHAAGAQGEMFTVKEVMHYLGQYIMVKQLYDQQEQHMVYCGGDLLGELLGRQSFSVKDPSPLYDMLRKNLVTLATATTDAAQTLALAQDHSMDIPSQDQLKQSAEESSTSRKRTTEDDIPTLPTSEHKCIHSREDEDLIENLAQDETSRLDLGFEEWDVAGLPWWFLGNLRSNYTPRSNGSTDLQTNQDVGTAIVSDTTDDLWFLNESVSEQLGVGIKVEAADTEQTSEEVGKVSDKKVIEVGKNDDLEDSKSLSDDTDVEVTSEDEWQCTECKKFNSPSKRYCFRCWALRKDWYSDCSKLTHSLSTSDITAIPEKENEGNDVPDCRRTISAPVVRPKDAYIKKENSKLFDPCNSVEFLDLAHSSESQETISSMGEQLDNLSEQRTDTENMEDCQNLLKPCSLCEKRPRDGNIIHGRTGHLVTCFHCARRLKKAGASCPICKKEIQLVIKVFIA
Target sequence (Q00987 whole entry, looked up): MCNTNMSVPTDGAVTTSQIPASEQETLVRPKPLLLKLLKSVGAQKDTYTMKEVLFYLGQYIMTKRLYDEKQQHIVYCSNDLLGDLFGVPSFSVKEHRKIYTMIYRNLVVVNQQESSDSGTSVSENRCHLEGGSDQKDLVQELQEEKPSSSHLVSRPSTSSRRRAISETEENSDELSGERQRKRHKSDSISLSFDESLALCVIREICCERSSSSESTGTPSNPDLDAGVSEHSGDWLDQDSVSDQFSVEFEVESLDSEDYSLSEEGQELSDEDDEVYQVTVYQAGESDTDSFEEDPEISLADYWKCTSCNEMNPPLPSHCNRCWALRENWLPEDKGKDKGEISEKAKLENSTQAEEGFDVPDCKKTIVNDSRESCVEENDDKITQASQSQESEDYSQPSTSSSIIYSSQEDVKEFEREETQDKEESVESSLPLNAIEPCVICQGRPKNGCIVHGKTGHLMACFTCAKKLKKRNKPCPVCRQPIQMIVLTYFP
HIF-2a inh conf: HIF-2a inhibition, single concentration confirmation | shares compounds with HIF-2a block | 786-0 RCC cells, HIF-2a luciferase reporter luminescence, overnight | inhibition, % at 18.8 µM | 56% of 1,800 active | AID 651580;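 active = mean inhibition across four replicates of at least 40 percent at the single tested concentration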
HIF-1a counter: inhibits HIF-1a reporter, a counter-screen for HIF-2a inhibitors; shares compounds with HIF-2a block; 72% of 1,800 active; AID 651589; MiaPaCa-2 HIF-1a luciferase reporter, desferoxamine, overnight; inhibition, % at 18.8 µM;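 active = mean inhibition of the reporter signal across four replicates at the single tested dose of 50% or more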
Each line names hits and unclear results; the compound was inactive in the other large screens (follow-up assays come after a bar, where shown). Rows were chosen to be rich in hits. Some 2.3% of all compounds tested hit in one or more screens of this group.

Cc1ccc(C(=O)C=CC=Cc2ccccc2)cc1	none
CN1c2ccc(C#Cc3cccnc3)cc2[C@@H]2[C@@H](CCN2S(=O)(=O)c2cccc(F)c2)[C@H]1CO	none (no result: TWEAK-Fn14 inh, KKLEB tox, HIF-2a block, CF NFkB inh, iPSC survival up)
C[C@@H]1CCCCO[C@@H](CN(C)S(=O)(=O)c2cn(C)cn2)[C@H](C)CN([C@@H](C)CO)C(=O)c2cc(NC(=O)C3CCCCC3)ccc2O1	none (no result: TWEAK-Fn14 inh, KKLEB tox, HIF-2a block, CF NFkB inh, iPSC survival up)
Cc1cccc(NC(=O)COc2cccc3c2CCN(C)C3=O)c1C	none
Cc1cccc(-n2ncc3c(NNC(=O)c4ccco4)ncnc32)c1	none
CO[C@@H]1CN(C)C(=O)c2ccc(NC(=O)c3ccccc3)cc2OC[C@H](C)N(C(C)=O)C[C@H]1C	none (no result: TWEAK-Fn14 inh, KKLEB tox, HIF-2a block, CF NFkB inh, iPSC survival up)
CCOC(=O)c1ccc2c(c1)n(CC)c(/C=C/N(C)c1ccccc1)[n+]2CC	none
CCOc1ccc2nc(C)cc(Nc3cccc([N+](=O)[O-])c3)c2c1	HIF-2a block 62.9 (no result: LGR2 inh) | Mdm2 MdmX conf 103.2 | HIF-2a inh conf inactive | HIF-1a counter 101.2
Nc1ccc(-c2cc3ccccc3c(=O)o2)cc1	HIF-2a block 82 | HIF-2a inh conf 91 | HIF-1a counter 54
CC[C@@]1(C(=O)OC)N[C@H](CN(C)S(=O)(=O)c2ccc(-c3ccccc3)cc2)[C@@H]2C(=O)N(Cc3ccccc3)C(=O)[C@@H]21	none | Mdm2 MdmX conf 90.0
CN(C)C(=O)[C@H]1[C@H](CO)[C@H]2Cn3c(ccc(-c4ccccc4F)c3=O)[C@@H]1N2C	none (no result: TWEAK-Fn14 inh, KKLEB tox, HIF-2a block, CF NFkB inh, iPSC survival up)
CC(C)NC(=O)N(C)C[C@@H]1OCCCC[C@H](C)Oc2ccc(NC(=O)Nc3cccc4ccccc34)cc2C(=O)N([C@H](C)CO)C[C@@H]1C	none (no result: TWEAK-Fn14 inh, KKLEB tox, HIF-2a block, CF NFkB inh, iPSC survival up)
Cc1nn(C(C)(C)C)c(C)c1/C=N/OC(=O)Nc1ccc(Cl)c(Cl)c1	TWEAK-Fn14 inh 104.7, HIF-2a block 94.4 (no result: LGR2 inh) | HIF-2a inh conf 97.8 | HIF-1a counter 99.8
C(=N\Nc1nc2ccccc2s1)/c1ccccn1	LGR2 inh 104 (no result: TWEAK-Fn14 inh, KKLEB tox, HIF-2a block, CF NFkB inh, iPSC survival up) | Mdm2 MdmX conf 95
O=C(NC1CCN(Cc2ccccc2)CC1)c1ccc2c(c1)[nH]c(=O)n2Cc1ccc(F)cc1	HIF-2a block 48.3 | HIF-2a inh conf inactive | HIF-1a counter inactive
O=C(Nc1ccccc1F)N[C@H]1CC[C@H](CCNS(=O)(=O)c2ccc(F)cc2)O[C@H]1CO	none (no result: TWEAK-Fn14 inh, KKLEB tox, HIF-2a block, CF NFkB inh, iPSC survival up)
CO[C@@H]1CN(C)C(=O)c2cc(NC(=O)C3CCC3)ccc2OC[C@@H](C)NC[C@@H]1C	none (no result: TWEAK-Fn14 inh, KKLEB tox, HIF-2a block, CF NFkB inh, iPSC survival up)
CCCOc1ccc(C(=O)C(CN2CCOCC2)c2ccccc2)cc1 (stereo not drawn)	HIF-2a block 62.5 (no result: LGR2 inh) | HIF-2a inh conf inactive | HIF-1a counter 99.7
O=C(Oc1ccc2ccccc2c1)c1ccco1	none (no result: LGR2 inh)
COc1cc(/C=C(/C(=O)c2cccs2)c2nc3ccccc3[nH]2)cc(OC)c1O	HIF-2a block 79.0 | Mdm2 MdmX conf 103.0 | HIF-2a inh conf 56.8 | HIF-1a counter 102.5
O=C1C(=C(c2ccccc2)N2CCOCC2)Cc2ccccc21	TWEAK-Fn14 inh 97.1, HIF-2a block 91.1, LGR2 inh 107.2, CF NFkB inh 90.8 | HIF-2a inh conf 97.6 | HIF-1a counter 105.0
CCSc1nc2ccccc2n1C(=O)/C=C\c1ccc(OC)c(OC)c1	TWEAK-Fn14 inh 91, HIF-2a block 86, CF NFkB inh 82 (no result: LGR2 inh) | Mdm2 MdmX conf 102 | HIF-2a inh conf inactive | HIF-1a counter 103
CC1(C)CC(=O)C2=C(C1)OC1=C(C(=O)CC(C)(C)C1)C2c1ccc(O)cc1O	TWEAK-Fn14 inh 104, KKLEB tox -54, HIF-2a block 93, CF NFkB inh 97 (no result: LGR2 inh) | Mdm2 MdmX conf 103 | HIF-2a inh conf 97 | HIF-1a counter 106
CN(C)CC#Cc1ccc([C@@H]2[C@H](CO)N3C(=O)CN(C(=O)c4cccc(F)c4)C[C@@H]23)cc1	none (no result: TWEAK-Fn14 inh, KKLEB tox, HIF-2a block, CF NFkB inh, iPSC survival up)
COc1ccc(C(=O)/C(=C\c2ccco2)N2C=CC=CC2=C(C#N)C#N)cc1	KKLEB tox -87.1, HIF-2a block 96.0, CF NFkB inh 93.7 (no result: LGR2 inh) | Mdm2 MdmX conf 100.2
Cc1ccc(C(=O)c2coc3c2C(=O)C(=O)c2ccccc2-3)cc1	none (no result: LGR2 inh)
COc1ccc(CNC(=O)C[C@@H]2C=C[C@@H](NC(=O)Nc3ccc4c(c3)OCO4)[C@H](CO)O2)cc1	none (no result: TWEAK-Fn14 inh, KKLEB tox, HIF-2a block, CF NFkB inh, iPSC survival up)
CC(C)c1onc(C(=O)N2CCN(c3ccccc3)CC2)c1[N+](=O)[O-]	none
Cc1ccc(S(=O)(=O)N[C@@H]2CC[C@@H](CCn3cc(-c4cccc(F)c4)nn3)O[C@@H]2CO)cc1	none (no result: TWEAK-Fn14 inh, KKLEB tox, HIF-2a block, CF NFkB inh, iPSC survival up)
NC(=S)N=Nc1c(O)n(CCCl)c2ccc(Br)cc12	none
O=C(NC1CC1)c1[nH]c(C(F)(F)F)nc1-c1ccccc1	none
Cc1noc(C)c1NC(=O)Nc1cccc2c1O[C@@H](CN(C)Cc1ccc(C(=O)Nc3ccccc3N)cc1)[C@@H](C)CN([C@@H](C)CO)C2=O	none (no result: TWEAK-Fn14 inh, KKLEB tox, HIF-2a block, CF NFkB inh, iPSC survival up)
CC(=O)Nc1ccc(Nc2cc(C)nc3c(-c4ccccc4)cnn23)cc1	TWEAK-Fn14 inh 67.8, HIF-2a block 52.8 | HIF-2a inh conf 77.7 | HIF-1a counter 92.5
O=C(C[C@@H]1CC[C@@H]2[C@H](COC[C@H](O)CN2C(=O)c2ccc3c(c2)OCO3)O1)NCCN1CCCC1	none (no result: TWEAK-Fn14 inh, KKLEB tox, HIF-2a block, CF NFkB inh, iPSC survival up)
O=[N+]([O-])c1ccc(N=Nc2ncc[nH]2)cc1	TWEAK-Fn14 inh 85, CF NFkB inh 75 | Mdm2 MdmX conf 103
CCC(=O)N1CCC2(CC1)CN(Cc1nccs1)[C@@H](CO)c1c2c2ccc(OC)cc2n1C	none (no result: TWEAK-Fn14 inh, KKLEB tox, HIF-2a block, CF NFkB inh, iPSC survival up)
C#CC(=O)CC1(CN(Cc2ccccc2)C(=O)OC(C)(C)C)CCCCC1	KKLEB tox -104.2, HIF-2a block 44.0, CF NFkB inh 84.4 | HIF-2a inh conf inactive | HIF-1a counter inactive
O=C1/C(=C/c2cccc([N+](=O)[O-])c2)CSc2ccc(Cl)cc21	none
Cc1noc(C)c1S(=O)(=O)Nc1ccc2c(c1)C(=O)N([C@@H](C)CO)C[C@@H](C)[C@@H](CN(C)Cc1ccc3c(c1)OCO3)OCCCC[C@H](C)O2	none (no result: TWEAK-Fn14 inh, KKLEB tox, HIF-2a block, CF NFkB inh, iPSC survival up)
COc1ccc(NS(=O)(=O)c2cccc(C(=O)N/N=C/c3c(F)c(F)c(F)c(F)c3F)c2)cc1	HIF-2a block 50.8 | HIF-2a inh conf inactive | HIF-1a counter 80.2
CO[C@H]1CN(C)C(=O)c2cc(NC(=O)C3CC3)ccc2OC[C@H](C)N(C(C)=O)C[C@H]1C	none (no result: TWEAK-Fn14 inh, KKLEB tox, HIF-2a block, CF NFkB inh, iPSC survival up)
O=C(Nc1ccccc1SC(=O)c1ccccc1)c1ccccc1	none
C(=NNc1ccc2ccccc2n1)c1ccccn1	TWEAK-Fn14 inh 101, KKLEB tox -52, HIF-2a block 69, LGR2 inh 99 | HIF-2a inh conf 81 | HIF-1a counter inactive
CC1(C)CC[C@]2(C(=O)O)CC[C@]3(C)C(=CC[C@@H]4[C@@]5(C)CC[C@H](O[C@@H]6O[C@H](C(=O)O)[C@@H](O)[C@H](O[C@@H]7OC[C@H](O)[C@H](O)[C@H]7O)[C@H]6O)C(C)(C)[C@@H]5CC[C@]43C)[C@@H]2C1	KKLEB tox -95.0, HIF-2a block 54.7, LGR2 inh inconclusive, CF NFkB inh 88.2 | HIF-2a inh conf 94.5 | HIF-1a counter 52.2
